In the supplement of paper PMC12024424:

tested on: Staphylococcus aureus Sa2 (MRSA, cystic fibrosis isolate); experiment: growth reduction vs untreated control (OD550); higher = stronger antibacterial activity; conditions: 0.1 mM; 24 h
Experimental: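 Single-dose screen of the MedChem Express Drug Repurposing Library (0.1 mM, 1% DMSO) against planktonic MRSA S. aureus Sa2 (CF isolate) in TSB in 96-well plates, 37 °C aerobic, 24 h. Assays were run in triplicate and repeated twice.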

Growth reduction, 100%:
O=C(NCc1c(F)cc(F)cc1F)c1cn2c(c(O)c1=O)C(=O)N1[C@H]3CC[C@H](C3)O[C@@H]1C2 [Bictegravir]
CCN(CC)CCNC(=O)c1c(C)[nH]c(/C=C2\C(=O)Nc3ccc(-c4csc(-c5ccccc5)n4)cc32)c1C [Amcasertib]
CCCCCCCCCCCC[N+](C)(C)CCOc1ccccc1 [Domiphen (bromide)]
Nc1ccc2cc3ccc(N)cc3nc2c1 [Proflavine (hemisulfate)]
CCCCCc1ccc(C=CC(=O)Nc2ccccc2C(=O)O)cc1 [N-(p-amylcinnamoyl) Anthranilic Acid]
CC1(C)CC[C@]2(NC(=O)C(C)(F)F)CC[C@]3(C)[C@H](C(=O)C=C4[C@@]5(C)C=C(C#N)C(=O)C(C)(C)[C@@H]5CC[C@]43C)[C@@H]2C1 [Omaveloxolone]
